What all share (test): log2 fold change, soluble protein after heating vs DMSO (PISA); higher = thermal stabilisation; K562 lysate, 10 uM; active = over 0.2 and 3.5 SD of the protein, either way, in both replicates (recomputed)
Compound in assay [1]: C1=CC=C(C=C1)[C@H](COC2=CC3=C(C=C2)NC(=O)N3)NC(=O)C4=CC=CN(C4=O)CC5=CC(=C(C=C5)F)F
The method, boiled down: (§1)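 Thermal stability, expressed as log-two fold change relative to solvent controls, is given from duplicates. Crude K562 extract in PBS pH 7.4 with 1 mM MgCl2, at 1 mg/mL protein, was treated with 10 μM compound for 30 min and heated in aliquots for 3 min across 48°C-58°C. After pooling, adjustment to 0.5% NP-40 at 4°C and centrifugation at 21,000xg for 90 min, supernatant protein was measured by TMTpro 16plex LC-MS/MS with channel sums equalised.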

Compound in assay [2]: CC1=C(SC2=C1C(=N[C@H](C3=NN=C(N32)C)CC(=O)N)C4=CC=C(C=C4)Cl)C
In outline:
as §1

Compound in assay [3]: CC1=C2C(=CC=C1)N=C(N(C2=O)C3=CC=CC=C3C)CN4C=NC5=C(N=CN=C54)N
In outline:
as §1

Compound in assay [4]: Cc1sc2c(c1C)C(c1ccc(Cl)cc1)=N[C@@H](CC(=O)OC(C)(C)C)c1nnc(C)n1-2
In outline: as §1

Compound in assay [5]: c1ccc([C@@H]2C[C@H]2NC2CCNCC2)cc1
The method, boiled down:
as §1

The full data set covers some 8,800 targets. This sample favours those with a hit. About 0.5% of all pairs of compound and target were hits. Values without a mark were called inactive.

UniProt Q9Y3Z3, sequence (Q9Y3Z3 whole entry, looked up): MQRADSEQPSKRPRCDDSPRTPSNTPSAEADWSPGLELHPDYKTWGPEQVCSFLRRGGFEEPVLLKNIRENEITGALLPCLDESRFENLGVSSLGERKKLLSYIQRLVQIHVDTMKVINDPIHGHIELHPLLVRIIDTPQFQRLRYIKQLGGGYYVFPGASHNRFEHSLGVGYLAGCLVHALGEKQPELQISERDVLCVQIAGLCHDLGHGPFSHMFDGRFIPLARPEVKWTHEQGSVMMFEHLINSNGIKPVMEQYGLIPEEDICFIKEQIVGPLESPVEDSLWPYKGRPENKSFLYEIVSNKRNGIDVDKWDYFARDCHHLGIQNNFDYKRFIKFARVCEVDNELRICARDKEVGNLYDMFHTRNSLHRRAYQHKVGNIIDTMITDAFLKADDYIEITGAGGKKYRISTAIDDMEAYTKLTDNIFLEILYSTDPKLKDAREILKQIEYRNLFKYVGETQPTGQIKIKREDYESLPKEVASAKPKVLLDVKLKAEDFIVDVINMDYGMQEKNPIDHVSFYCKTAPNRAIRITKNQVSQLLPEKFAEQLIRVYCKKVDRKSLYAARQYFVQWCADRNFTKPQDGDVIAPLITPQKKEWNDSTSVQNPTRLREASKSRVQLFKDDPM
UniProt Q7Z6M1, sequence (Q7Z6M1 whole entry, looked up): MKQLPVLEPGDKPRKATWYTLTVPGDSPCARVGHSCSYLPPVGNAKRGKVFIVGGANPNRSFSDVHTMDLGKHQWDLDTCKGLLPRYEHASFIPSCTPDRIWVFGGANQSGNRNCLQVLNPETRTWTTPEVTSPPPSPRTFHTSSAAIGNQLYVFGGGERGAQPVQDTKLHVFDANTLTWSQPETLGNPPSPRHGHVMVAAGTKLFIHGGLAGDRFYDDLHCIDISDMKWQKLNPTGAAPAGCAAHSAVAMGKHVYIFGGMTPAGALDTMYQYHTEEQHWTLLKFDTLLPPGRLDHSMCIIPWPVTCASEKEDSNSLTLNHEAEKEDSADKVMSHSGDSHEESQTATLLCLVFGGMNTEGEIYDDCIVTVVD
UniProt Q53S08, sequence (Q53S08 whole entry, looked up): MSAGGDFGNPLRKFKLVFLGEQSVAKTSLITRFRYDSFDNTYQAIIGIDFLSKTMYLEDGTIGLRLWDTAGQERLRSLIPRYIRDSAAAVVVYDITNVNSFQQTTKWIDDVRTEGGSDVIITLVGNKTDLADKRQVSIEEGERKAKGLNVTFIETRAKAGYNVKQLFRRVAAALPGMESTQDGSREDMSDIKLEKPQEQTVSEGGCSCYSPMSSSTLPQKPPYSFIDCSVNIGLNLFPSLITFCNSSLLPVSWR
UniProt O75150, sequence (O75150 whole entry, looked up): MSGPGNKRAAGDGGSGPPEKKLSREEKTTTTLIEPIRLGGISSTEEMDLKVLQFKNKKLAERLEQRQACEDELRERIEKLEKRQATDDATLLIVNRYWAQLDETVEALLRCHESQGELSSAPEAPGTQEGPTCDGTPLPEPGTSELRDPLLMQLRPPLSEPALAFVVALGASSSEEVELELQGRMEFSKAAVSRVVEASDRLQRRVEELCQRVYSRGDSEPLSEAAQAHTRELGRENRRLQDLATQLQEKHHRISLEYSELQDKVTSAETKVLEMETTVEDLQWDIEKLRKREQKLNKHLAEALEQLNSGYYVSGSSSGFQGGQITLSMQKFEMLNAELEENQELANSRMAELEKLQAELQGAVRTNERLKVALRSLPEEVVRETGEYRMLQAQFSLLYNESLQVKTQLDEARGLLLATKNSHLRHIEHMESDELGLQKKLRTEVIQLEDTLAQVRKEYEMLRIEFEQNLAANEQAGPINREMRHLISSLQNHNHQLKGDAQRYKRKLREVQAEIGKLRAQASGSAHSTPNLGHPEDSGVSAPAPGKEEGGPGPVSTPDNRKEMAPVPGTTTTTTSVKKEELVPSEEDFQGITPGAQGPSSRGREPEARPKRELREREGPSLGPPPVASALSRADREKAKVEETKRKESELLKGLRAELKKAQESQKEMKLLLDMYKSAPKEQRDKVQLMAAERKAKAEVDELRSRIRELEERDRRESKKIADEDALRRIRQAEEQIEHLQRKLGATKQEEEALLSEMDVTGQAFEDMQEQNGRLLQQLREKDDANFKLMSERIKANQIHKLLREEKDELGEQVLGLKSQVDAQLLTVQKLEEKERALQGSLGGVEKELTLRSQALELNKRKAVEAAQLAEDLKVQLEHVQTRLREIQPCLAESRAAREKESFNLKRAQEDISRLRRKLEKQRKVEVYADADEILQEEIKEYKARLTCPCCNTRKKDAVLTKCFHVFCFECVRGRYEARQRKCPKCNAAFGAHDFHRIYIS
UniProt O14730, sequence (O14730 whole entry, looked up): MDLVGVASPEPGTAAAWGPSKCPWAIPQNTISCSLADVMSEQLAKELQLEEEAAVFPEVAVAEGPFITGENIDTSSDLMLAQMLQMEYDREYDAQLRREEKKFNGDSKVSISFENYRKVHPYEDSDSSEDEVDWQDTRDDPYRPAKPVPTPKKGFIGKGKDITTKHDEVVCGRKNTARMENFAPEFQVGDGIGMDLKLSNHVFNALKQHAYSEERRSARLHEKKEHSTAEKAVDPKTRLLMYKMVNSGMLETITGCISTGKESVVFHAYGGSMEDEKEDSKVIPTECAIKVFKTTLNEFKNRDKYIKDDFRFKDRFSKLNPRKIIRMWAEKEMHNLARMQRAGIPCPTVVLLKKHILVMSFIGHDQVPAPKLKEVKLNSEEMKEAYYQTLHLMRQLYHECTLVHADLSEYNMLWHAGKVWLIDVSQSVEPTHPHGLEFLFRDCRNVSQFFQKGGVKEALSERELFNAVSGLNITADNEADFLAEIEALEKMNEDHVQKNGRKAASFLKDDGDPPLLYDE
UniProt P51159, sequence (P51159 whole entry, looked up): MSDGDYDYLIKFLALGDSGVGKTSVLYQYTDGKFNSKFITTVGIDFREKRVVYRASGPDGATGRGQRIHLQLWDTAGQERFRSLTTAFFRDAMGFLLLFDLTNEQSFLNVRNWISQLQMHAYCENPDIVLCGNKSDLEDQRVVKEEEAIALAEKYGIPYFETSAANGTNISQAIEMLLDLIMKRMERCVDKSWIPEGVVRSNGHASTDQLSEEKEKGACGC
UniProt Q9P0K7, sequence (Q9P0K7 whole entry, looked up): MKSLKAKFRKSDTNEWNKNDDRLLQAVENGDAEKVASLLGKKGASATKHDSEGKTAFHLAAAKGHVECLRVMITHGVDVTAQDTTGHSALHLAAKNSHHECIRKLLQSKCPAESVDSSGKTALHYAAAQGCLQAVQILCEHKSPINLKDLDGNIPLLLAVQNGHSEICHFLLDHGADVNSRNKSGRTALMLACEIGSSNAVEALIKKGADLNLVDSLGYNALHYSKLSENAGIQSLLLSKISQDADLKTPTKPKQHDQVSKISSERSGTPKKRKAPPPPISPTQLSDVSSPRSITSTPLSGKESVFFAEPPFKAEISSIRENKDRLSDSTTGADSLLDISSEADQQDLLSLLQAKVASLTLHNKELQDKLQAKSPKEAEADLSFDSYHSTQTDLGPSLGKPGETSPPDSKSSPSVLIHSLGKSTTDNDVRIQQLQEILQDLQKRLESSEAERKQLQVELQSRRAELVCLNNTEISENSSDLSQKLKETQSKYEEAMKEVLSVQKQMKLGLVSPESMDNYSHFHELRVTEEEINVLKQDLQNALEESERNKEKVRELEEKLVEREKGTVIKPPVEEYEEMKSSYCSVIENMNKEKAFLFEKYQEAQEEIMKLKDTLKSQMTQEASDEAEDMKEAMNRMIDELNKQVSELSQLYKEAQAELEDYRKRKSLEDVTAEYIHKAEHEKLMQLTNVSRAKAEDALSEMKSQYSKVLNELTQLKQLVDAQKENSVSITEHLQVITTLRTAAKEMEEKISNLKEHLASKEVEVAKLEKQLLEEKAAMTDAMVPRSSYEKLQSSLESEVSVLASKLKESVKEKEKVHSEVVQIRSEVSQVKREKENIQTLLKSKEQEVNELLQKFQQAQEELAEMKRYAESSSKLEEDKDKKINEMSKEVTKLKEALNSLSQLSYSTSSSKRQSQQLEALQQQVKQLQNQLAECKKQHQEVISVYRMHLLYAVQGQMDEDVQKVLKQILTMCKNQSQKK
UniProt Q15287, sequence (Q15287 whole entry, looked up): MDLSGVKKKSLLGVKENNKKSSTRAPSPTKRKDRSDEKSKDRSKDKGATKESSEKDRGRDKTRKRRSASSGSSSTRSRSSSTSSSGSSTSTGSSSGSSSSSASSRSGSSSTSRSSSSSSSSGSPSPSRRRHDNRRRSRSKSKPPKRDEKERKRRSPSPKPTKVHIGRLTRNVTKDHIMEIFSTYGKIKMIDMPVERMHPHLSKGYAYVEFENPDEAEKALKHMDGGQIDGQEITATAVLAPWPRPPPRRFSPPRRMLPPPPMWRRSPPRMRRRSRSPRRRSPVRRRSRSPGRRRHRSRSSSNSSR
UniProt Q05823, sequence (Q05823 whole entry, looked up): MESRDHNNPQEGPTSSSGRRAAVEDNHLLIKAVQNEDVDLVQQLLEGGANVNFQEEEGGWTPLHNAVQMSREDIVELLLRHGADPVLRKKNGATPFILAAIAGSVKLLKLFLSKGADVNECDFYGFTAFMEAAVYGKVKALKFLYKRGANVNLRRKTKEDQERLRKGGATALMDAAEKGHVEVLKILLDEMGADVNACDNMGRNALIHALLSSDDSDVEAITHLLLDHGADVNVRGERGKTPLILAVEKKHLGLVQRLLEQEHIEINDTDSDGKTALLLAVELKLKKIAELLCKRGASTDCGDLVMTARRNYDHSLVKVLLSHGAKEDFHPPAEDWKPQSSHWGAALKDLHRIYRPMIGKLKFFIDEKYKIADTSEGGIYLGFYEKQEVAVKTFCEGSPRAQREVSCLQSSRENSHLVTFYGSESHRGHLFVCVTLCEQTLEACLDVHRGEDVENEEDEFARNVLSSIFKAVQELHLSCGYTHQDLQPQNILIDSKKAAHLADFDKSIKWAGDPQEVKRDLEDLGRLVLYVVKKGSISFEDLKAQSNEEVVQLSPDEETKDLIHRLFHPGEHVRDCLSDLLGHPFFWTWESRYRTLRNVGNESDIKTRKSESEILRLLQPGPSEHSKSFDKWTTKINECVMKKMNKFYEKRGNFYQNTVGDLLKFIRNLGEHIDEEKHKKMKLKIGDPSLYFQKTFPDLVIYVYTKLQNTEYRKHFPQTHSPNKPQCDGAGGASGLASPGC

Turning to RABEPK (UniProt Q7Z6M1), the log2 fold change in assay [1] was -0.032; in assay [2] it was 0.054; in assay [3] it was 0.026; in assay [4], 0.017; in assay [5] it was -0.071.
On to RBSN (UniProt Q9H1K0), for which the log2 fold change in assay [1] was 0.031; in assay [2], 0.076; in assay [3], 0.087; in assay [4] it was 0.117; in assay [5], -0.019.
For RCOR3 isoform 3 (UniProt Q9P2K3), the log2 fold change was -0.026 in assay [1]; 0.009 in assay [2]; 0.046 in assay [3]; 0.011 in assay [4]; 0.394 (active) in assay [5].
Regarding RAB27A (UniProt P51159), the log2 fold change is 0.052 in assay [1]; 0.028 in assay [2]; -0.007 in assay [3]; -0.013 in assay [4]; 0.181 in assay [5].
For the target RPL37A (UniProt P61513), the log2 fold change was -0.009 in assay [1]; 0 in assay [2]; -0.031 in assay [3]; 0.191 in assay [4]; 0.166 in assay [5].
As for RPLP0P6 (UniProt Q8NHW5), the log2 fold change is 0.052 in assay [1]; -0.038 in assay [2]; -0.002 in assay [3]; -0.026 in assay [4]; -0.027 in assay [5].
As for RNPS1 (UniProt Q15287), the log2 fold change in assay [1] was 0.014; in assay [2] it was -0.003; in assay [3], 0.06; in assay [4], 0.036; in assay [5] it was 0.016.
Turning to RIOK3 (UniProt O14730), the log2 fold change in assay [1] was 0.002; in assay [2] it was 0.052; in assay [3] it was 0.053; in assay [4], -0.007; in assay [5], 0.016.
On the same counts, the results for RNF40 (UniProt O75150) are 0, -0.02, 0.007, -0.003 and 0.041.
The corresponding values for RAI14 isoform 2 (UniProt Q9P0K7) are 0.002, -0.052, -0.02, -0.041 and -0.033.
In the case of RBM8A (UniProt Q9Y5S9), the log2 fold change in assay [1] was 0.066; in assay [2] it was 0.01; in assay [3], -0.061; in assay [4], 0.084; in assay [5], 0.171.
With RAB6D (UniProt Q53S08), the log2 fold change in assay [1] is -0.045; in assay [2] it was 0.01; in assay [3] it was 0.034; in assay [4] it was -0.003; in assay [5], -0.045.
On to RNASEL (UniProt Q05823), for which the log2 fold change is 0.047 in assay [1]; -0.041 in assay [2]; 0.068 in assay [3]; -0.004 in assay [4]; 0.046 in assay [5].
Regarding SAMHD1 (UniProt Q9Y3Z3), the log2 fold change was 0.005 in assay [1]; 0.002 in assay [2]; -0.018 in assay [3]; 0.051 in assay [4]; -0.002 in assay [5].

The record behind these values is the supplement of paper PMC10849652.
